This note sets out measurements from PubChem BioAssay (NCATS).

A short description of assay [1]: Primary qHTS for small molecule stabilizers of the endoplasmic reticulum resident proteome: Secreted ER Calcium Modulated Protein (SERCaMP) assay (AID 1508630). The settings on record: SH-SY5Y GLuc-SERCaMP (Gaussia luciferase released on ER calcium loss) secretion, thapsigargin, luminescence; series mostly up to 38.4 µM. The essentials:
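GLuc-SERCaMP-expressing SH-SY5Y cells, pretreated 16 h with compound, are challenged with thapsigargin to empty ER calcium stores; after 4 h, coelenterazine is added directly to the medium and luminescence is imaged.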

The nature of assay [2]: Primary qHTS for inhibitors of nuclear receptor binding SET domain protein 2 (NSD2) in an isogenic RCH-ACV NSD2 p.E1099K mutant (9B) (AID 1645876). Further: nearly all actives have a fitted effect of over 70% in size. Further: potency means the concentration at half of the fitted maximal effect. Conditions: RCH-ACV NSD2 E1099K (9B) viability, CellTiter-Glo, 72 h; series mostly up to 44.9 µM. Background: qHTS replaces the single test concentration by a dilution series.
Assay [3] can be described thus: Primary qHTS for inhibitors of nuclear receptor binding SET domain protein 2 (NSD2) in an RCH-ACV wild type WT cells (2C) (AID 1645877). Further: nearly all actives have a fitted effect of over 70% in size. Further: potency means the concentration at half of the fitted maximal effect. Conditions: RCH-ACV (leukaemia line) NSD2 WT (2C) viability, CellTiter-Glo, 72 h; series mostly up to 44.9 µM.

“And” between values parts separate entries of the source, which are not always exact repeats. Equal values may be shown once. Inconclusive results are not listed. The source made the active and inactive calls. The call rests on the fitted dose curve; in most records, active means well fitted curve in the direction sought with a large enough effect; inconclusive means small, poorly fitted or top-dose-only effect, or another doubt; inactive means no such curve, though single readings can be large; an effect the other way counts as inactive or inconclusive.

Consider `COCCOc1ccc2c(c1)ncn2-c1ccc2cccc(N3CCC(N)CC3)c2n1`, for which the Potency result in assay [1] was “inactive”. The Potency in assay [2] was 2.3 µM (active) and 2.09 µM (active); in assay [3] it was 2.3 µM (active) and 2.35 µM (active).
For the molecule `NC(=O)Nc1cc(-c2cccc(F)c2)sc1C(=O)N[C@H]1CCCNC1`, in assay [1], the Potency entry is “inactive”. The Potency was 81.7 nM (active) and 74.2 nM (active) in assay [2]; 81.7 nM (active) and 74.2 nM (active) in assay [3].
Consider `Cc1nc2cnc3ccc(C#Cc4cccnc4)cc3c2n1-c1ccc(C(C)(C)C#N)cc1`, for which, in assay [1], the Potency entry was “inactive”. The Potency in assay [2] is 7.31 µM (active) and 148 nM (active); in assay [3] it was 8.2 µM (active) and 148 nM (active).
`CN[C@H]1CCc2cc(OC)c(OC)c(OC)c2-c2ccc(OC)c(=O)cc21`: in assay [1], the Potency result is “inactive”. Moreover, the Potency in assay [2] was 105 nM (active); in assay [3], 118 nM (active).
In the same order, the values of `CC(C)(C)c1cc(NC(=O)Nc2ccc(-c3cn4c(n3)sc3cc(OCCN5CCOCC5)ccc34)cc2)no1` are “inactive”, “inactive” and “inactive”.
Take `COc1cc2c(Oc3ccc4[nH]c(C)cc4c3F)ncnc2cc1OCCCN1CCCC1`: the Potency result in assay [1] was “inactive”. For the same molecule, the Potency was 4.59 µM (active) and 6.61 µM (active) in assay [2]; 7.28 µM (active) and 7.42 µM (active) in assay [3].
With `CC[C@@H]1C(=O)N(C)c2cnc(Nc3ccc(C(=O)NC4CCN(C)CC4)cc3OC)nc2N1C1CCCC1`, the Potency entry in assay [1] was “inactive”. Besides, the Potency in assay [2] and in assay [3] was 37.2 nM (active) in each case.
As for `Cc1cc(C(=O)N2CCN(c3cccc(Cl)c3)CC2)n(-c2ccccc2)n1`, the Potency entry in assay [1] was “inactive”. The Potency is 2090 nM (active) in assay [2] and 1320 nM (active) in assay [3].
Turning to `Nc1ccc(C(=O)c2cc3c(ccc4ccccc43)[nH]2)cc1`, the Potency result in assay [1] was “inactive”. Moreover, the Potency in assay [2] was 2410 nM (active); in assay [3], 1710 nM (active).
